From PubChem BioAssay (NCI) come the findings set out here.

Each structure is given as a SMILES string. About 79,000 compounds went through this panel and 15% of them were active in at least one assay; those are over-represented in the sample as a whole. Values without a mark were called inactive. Calls of active or inactive are those of the source. Cut-off read from the data, not from the text of the source: active = growth inhibition above about 70%; inactive = the rest.

The nature of test [1]: NCI Yeast Anticancer Drug Screen. Data for the rad50 strain (AID 155).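 Note: 0% = growth of vehicle-only cultures of the same strain.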 The following applies: S. cerevisiae rad50 strain growth inhibition; at 50.0 µM; hits give high values. In outline:
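Compounds were tested on a yeast strain with an engineered DNA damage repair alteration; the reported value is growth inhibition normalised to vehicle treatment.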

Test [2] in a line: NCI Yeast Anticancer Drug Screen. Data for the mec2-1 strain (AID 157). The conditions noted are these: S. cerevisiae mec2-1 strain, at 50.0 µM, hits give high values. A digest of the protocol:
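Cells of the genetically defined mec2-1 yeast strain are incubated with test compound. Inhibition of growth is calculated against vehicle-treated controls.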

Test [3] is described as follows: NCI Yeast Anticancer Drug Screen. Data for the sgs1 mgt1 strain (AID 161).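 Note: 0% = growth of cultures given vehicle only.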 The following applies: S. cerevisiae sgs1 mgt1 strain, at 50.0 µM, hits give high values. In outline: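 Inhibition of yeast growth, normalised to vehicle-treated controls, is reported for a strain bearing genetic alterations in DNA damage repair.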
Test [4] can be described thus: NCI Yeast Anticancer Drug Screen. Data for the cln2 rad14 strain (AID 165).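 Note: 0% = growth equal to vehicle treated cultures.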 The following applies: S. cerevisiae cln2 rad14 strain, at 50.0 µM, hits give high values. In outline: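 The screen exposed genetically defined yeast (cln2 rad14) to test compounds and scored growth inhibition relative to vehicle-treated controls.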
Test [5] can be described thus: NCI Yeast Anticancer Drug Screen. Data for the bub3 strain (AID 167). The conditions noted are these: S. cerevisiae bub3 mutant strain, at 50.0 µM, hits give high values. In outline: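 Growth of a checkpoint-deficient yeast mutant is measured after compound exposure. Values represent inhibition relative to vehicle.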
Test [6] can be described thus: NCI Yeast Anticancer Drug Screen. Data for the mlh1 rad18 strain (AID 175). The conditions noted are these: S. cerevisiae mlh1 rad18 strain growth inhibition; at 50.0 µM; hits give high values. A digest of the protocol:
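Compound-treated yeast growth, normalised to vehicle controls. Strain bears defined DNA repair mutations.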

On to `O=NNc1ccc(Oc2ccccc2)cn1`, for which the growth inhibition was 15.4% in test [1]; -13.5% in test [2]; -7.9% in test [3]; -9% in test [4]; -19.8% in test [5]; -1.85% in test [6].
Regarding `C[N+]1(C)CCC(C(=O)c2ccccc2)CC1`, the growth inhibition in test [1] is 1.15%; in test [2] it was 4.95%; in test [3] it was 5.6%; in test [4], -17.9%; in test [5], 17%; in test [6] it was 16.4%.
For the compound `CC(=O)Oc1cc(C(C)C)c(OCCN(C)C)cc1C`, the growth inhibition in test [1] was -0.15%; in test [2] it was 10.3%; in test [3], 0.45%; in test [4], -3.6%; in test [5], -0.5%; in test [6], -4.1%.
Consider `Cc1cc(NC(=O)NC(=O)c2ccccc2N(C)C)ccc1Oc1ncc(Br)cn1`, for which the growth inhibition in test [1] is -14.6%; in test [2] it was -13.8%; in test [3], -13.3%; in test [4], 12.2%; in test [5], -3.4%; in test [6], -4.45%.
Turning to `CCCCCC(C(C)=O)C(C)=O`, the growth inhibition is -17.5% in test [1]; -19.6% in test [2]; -15.1% in test [3]; 0.45% in test [4]; -15.8% in test [5]; -15.6% in test [6].
`Cc1cccc(Cl)c1N`: the growth inhibition in test [1] is -5.55%; in test [2], -7.95%; in test [3] it was 6.9%; in test [4], 3.15%; in test [5], -2.4%; in test [6] it was -3.15%.
`CC1OS(=O)OC1C` (configuration not stated): the growth inhibition was -20.9% in test [1]; -23.6% in test [2]; -2.4% in test [3]; -21.7% in test [4]; -8.45% in test [5]; -0.4% in test [6].
`N/N=C/c1ccc2ccccc2n1`: the growth inhibition is -14.4% in test [1]; -12.6% in test [2]; -17.4% in test [3]; -1.75% in test [4]; 12.6% in test [5]; -19.6% in test [6].
With `Nc1nc(-c2ccccn2)cc(-c2cc(-c3ccccn3)nc(N)n2)n1`, the growth inhibition in test [1] is -12.1%; in test [2], -11.6%; in test [3] it was -18.2%; in test [4] it was -0.7%; in test [5], -9.75%; in test [6], 6.25%.
On to `COC1OC(CO)C(O)C(OC(C)=O)C1NC(=O)N(CCCl)N=O` (configuration not stated), for which the growth inhibition in test [1] was -4.9%; in test [2], -13.4%; in test [3] it was -6.2%; in test [4] it was 7.4%; in test [5], -7.65%; in test [6] it was -8.75%.
`CCCOC(=O)/C=C(\Cl)C(=O)OCCC`: the growth inhibition in test [1] was -0.95%; in test [2], 4.15%; in test [3], 0.65%; in test [4] it was -23.2%; in test [5], -45.6%; in test [6] it was -5.8%.
Regarding `C=CCNC(=S)NN(C)C`, the growth inhibition in test [1] was -42%; in test [2] it was -16%; in test [3], -16.9%; in test [4], -51.5%; in test [5], -28.2%; in test [6], -16.4%.
Take `O=C(/C=N/O)Nc1ccccc1`: the growth inhibition in test [1] is 10.8%; in test [2] it was 7.25%; in test [3], -0.15%; in test [4], 7.9%; in test [5] it was 7.25%; in test [6], -9.35%.
Consider `Nc1c(S(=O)(=O)O)cc(Br)c2c1C(=O)c1ccccc1C2=O`, for which the growth inhibition in test [1] is 54.5%; in test [2] it was 15.8%; in test [3], 38.7%; in test [4], 38%; in test [5], 45.8%; in test [6], 56.4%.
On to `Clc1nc(Cl)c2ncn(C3CCCCO3)c2n1` (configuration not stated), for which the growth inhibition in test [1] is 26.4%; in test [2], 26.1%; in test [3], 5.05%; in test [4], 4.6%; in test [5], 38.2%; in test [6], 14.3%.
In the case of `NC(=O)C1C=CN(Cc2ccccc2)C=C1`, the growth inhibition in test [1] is -5.2%; in test [2] it was 7.45%; in test [3], -0.65%; in test [4] it was -12.8%; in test [5] it was 23.4%; in test [6], 7.3%.
In the case of `Cc1ccc(-c2n[nH]c(=O)n2/N=C\c2ccc([N+](=O)[O-])cc2)cc1`, the growth inhibition is 34% in test [1]; 7.3% in test [2]; -12.4% in test [3]; 3.55% in test [4]; -11.9% in test [5]; -41.5% in test [6].
With `NC(=O)Nc1cccc(C(=O)O)c1C(=O)O`, the growth inhibition is -29.4% in test [1]; -13.2% in test [2]; -18.1% in test [3]; -33.6% in test [4]; -13.1% in test [5]; -28.4% in test [6].
Consider `CC1(C=O)CCCC2(C)[C@@H]1CCC13CC(CO)C(CC[C@H]12)C3` (some centres not stated), for which the growth inhibition is 19.4% in test [1]; 5.7% in test [2]; 10.8% in test [3]; 16.6% in test [4]; 14.1% in test [5]; 18.6% in test [6].
Turning to `N=C1C(O)=CC(=O)C(O)=C1C(=O)O`, the growth inhibition was -9.1% in test [1]; 3.9% in test [2]; 0% in test [3]; 1.95% in test [4]; -13% in test [5]; 3.7% in test [6].
In the case of `N#CCCCCCCC(N)=O`, the growth inhibition in test [1] is 4.4%; in test [2], -0.9%; in test [3], 6.4%; in test [4] it was -1.25%; in test [5], -5.6%; in test [6], -16.2%.
On to `O=C(N=C1C(=O)C2(CCCCC2)C2(N=C(c3ccccc3)OC2=O)C12CCCCC2)c1ccccc1` (configuration not stated), for which the growth inhibition in test [1] was 11.8%; in test [2], 8.75%; in test [3], 9.35%; in test [4] it was -5.05%; in test [5] it was -2.35%; in test [6], 14.5%.
As for `CC(C)CC1NC(=O)C(C(C)C)NC(=O)CC(C)COC(=O)C(CC(C)C)N(C)C(=O)C(C(C)C)NC(=O)C(C(C)C)OC1=O` (configuration not stated), the growth inhibition in test [1] is -8.2%; in test [2] it was -3.7%; in test [3] it was 7.55%; in test [4] it was 7.95%; in test [5] it was 8.1%; in test [6], 14.3%.
Take `O=C(O)C1CSCN1` (configuration not stated): the growth inhibition in test [1] was -3.85%; in test [2], -22.9%; in test [3], -3.2%; in test [4] it was 1.1%; in test [5] it was 1%; in test [6], 18.3%.
For `CC(C)CC(O)CC(C)C`, the growth inhibition in test [1] was 1.25%; in test [2] it was -25.1%; in test [3], -0.75%; in test [4], 28.4%; in test [5], -15.3%; in test [6], 19.8%.
As to `CC(=O)Nc1c(F)cc(F)cc1[N+](=O)[O-]`, the growth inhibition in test [1] is -28.4%; in test [2], -3.4%; in test [3], -12.4%; in test [4], -16.8%; in test [5], -18.8%; in test [6], 10.3%.
`CSc1ncc(C=O)n1Cc1ccccc1`: the growth inhibition was -4.35% in test [1]; 6.7% in test [2]; 0.3% in test [3]; -34.5% in test [4]; 2.15% in test [5]; 5.6% in test [6].
`O=C(Nc1ccccc1)c1cccc(F)c1`: the growth inhibition is -2.9% in test [1]; -20.8% in test [2]; -6.25% in test [3]; 9.1% in test [4]; -19.4% in test [5]; 7.6% in test [6].
Take `CC(C)CC(=O)c1ccccn1`: the growth inhibition in test [1] was -10.1%; in test [2], -30.9%; in test [3] it was -16.1%; in test [4], 7.95%; in test [5] it was -19%; in test [6], -0.35%.
Take `C=C1CCCCCCCCC/C=C/1SCCCSC`: the growth inhibition in test [1] was 5.6%; in test [2], 26.4%; in test [3], -31.6%; in test [4], -17.9%; in test [5], -19%; in test [6], -20.2%.
On to `CCOC(=O)c1ccc(C(=N)N)cc1`, for which the growth inhibition in test [1] was 8.4%; in test [2], 2.2%; in test [3] it was 11%; in test [4], -15.2%; in test [5], 11.2%; in test [6], 5.55%.
Take `CO/C(N)=C(\C#N)N=Cc1ccco1`: the growth inhibition in test [1] is -21.4%; in test [2], -22.4%; in test [3] it was -4.65%; in test [4], 11.8%; in test [5], -4.55%; in test [6], 9.3%.
Turning to `CCCCCCC#CC(=O)OCCCC`, the growth inhibition is -9.8% in test [1]; -14.9% in test [2]; 6.05% in test [3]; -20% in test [4]; -21.5% in test [5]; -16.4% in test [6].
As for `O/N=C(\CC(O)(C(F)(F)F)C(F)(F)F)c1cccs1`, the growth inhibition was 81% (active) in test [1]; 76.9% (active) in test [2]; 45.6% in test [3]; 87.5% (active) in test [4]; 75.8% (active) in test [5]; 93.5% (active) in test [6].
`COc1cc(NCCCCCNC(C)C)c2ncccc2c1`: the growth inhibition was 48.9% in test [1]; 20.2% in test [2]; 35.3% in test [3]; 27.9% in test [4]; 35.6% in test [5]; 54% in test [6].
Take `CC(=O)c1cccc(OCC(O)CN2CCN(c3ccc(C)cc3)CC2)c1` (configuration not stated): the growth inhibition in test [1] is -12.3%; in test [2], 3.95%; in test [3] it was 4.1%; in test [4], -8.9%; in test [5], 3.15%; in test [6] it was -2.25%.
Regarding `Nc1ncnc2c(C3OC(CO)C(O)C3O)nsc12` (configuration not stated), the growth inhibition was -6.8% in test [1]; -23.6% in test [2]; -37.1% in test [3]; -15.2% in test [4]; -32.1% in test [5]; -38% in test [6].
